Screening data: PubChem BioAssay, Broad Institute
DENV2 CPE – inhibitors of DENV2 cytopathic effect, primary screen, cell-based, plate reader, single concentration. DENV2-infected cells, cytopathic effect rescue. CPE inhibition, % at 9.99 µM. 350,000 tested, 1.7% active. AID 651640, 2012; in the data active = CPE inhibition above about 20%, passing the limit was not always enough; tested in BHK-21 cells;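 note: 0% = median of neutral control wells and 100% = median of positive control wells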
PglD inh – C. jejuni PglD acetyltransferase inhibitors, primary screen, biochemical, DTNB colorimetric, single point. UDP-N-acetylbacillosamine N-acetyltransferase PglD (Campylobacter jejuni). purified PglD enzyme, DTNB colorimetric CoA detection. inhibition, % at 12.5 µM. 360,000 tested, 0.098% active. AID 602405, 2012; in the data active = inhibition above about 16%, passing the limit was not always enough
Rtt109 Vps75 – inhibitors of C. albicans Rtt109/Vps75 HAT, primary screen, biochemical, ThioGlo CoA-SH fluorescence, plate reader. purified Rtt109/Vps75, 4 h. Histone acetyltransferase RTT109 (Candida albicans (strain SC5314 / ATCC MYA-2876)), …. 330,000 tested, 0.16% active. inhibition, % at 34.9 µM;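 active = inhibition of at least 50% in every replicate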
Target sequence (Q5AAJ8 whole entry, looked up): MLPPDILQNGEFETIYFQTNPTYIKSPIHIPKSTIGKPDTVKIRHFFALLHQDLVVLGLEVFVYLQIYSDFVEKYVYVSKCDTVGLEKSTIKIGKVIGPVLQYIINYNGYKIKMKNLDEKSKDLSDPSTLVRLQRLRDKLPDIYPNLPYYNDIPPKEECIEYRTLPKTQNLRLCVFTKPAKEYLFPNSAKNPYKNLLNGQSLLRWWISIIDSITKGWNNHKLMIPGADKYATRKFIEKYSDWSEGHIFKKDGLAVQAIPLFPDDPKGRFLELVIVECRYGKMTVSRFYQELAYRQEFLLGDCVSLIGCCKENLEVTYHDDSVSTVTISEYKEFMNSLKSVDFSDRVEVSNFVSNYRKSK
N-glyco inh – increase of ERlucT glycosylation luciferase signal, primary screen, N-linked glycosylation inhibitor project, D54 ERlucT cells, luminescence, set 2 | reporter increase, % at 12.5 µM | D54 ERlucT glycosylation luciferase reporter, 24 h; percent of 100 nM tunicamycin response | 360,000 tested, 0.23% active;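 active = mean luciferase reporter signal, scaled so untreated is 0 and the glycosylation-blocking control 100, at or above a set limit in every replicate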;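 note: luciferase carries N-glycosylation sites so blocking glycosylation raises the light; 0% = median of neutral control wells and 100% = median of 100 nM tunicamycin wells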
* = called active by the depositor; ? = inconclusive; / = no result given. The entries come from a sample that favours hits as a whole.

SMILES	DENV2 CPE	PglD inh	Rtt109 Vps75	N-glyco inh
C[C@H]1CN([C@@H](C)CO)S(=O)(=O)c2ccc(C3=CCCC3)cc2O[C@@H]1CN(C)C(=O)CC1CC1	70*	5	/	/
CCNC(=O)C[C@H]1CC[C@H]2[C@@H](COC[C@H](O)CN2C(=O)CC)O1	-4	2	/	/
COCCN(C(=O)COC(=O)CC(C)c1ccccc1)c1c(N)n(Cc2ccccc2)c(=O)[nH]c1=O (centres undefined)	31*	/	2	-1
COc1ccc(CN(C)C[C@H]2Oc3ccc(NC(=O)NC(C)C)cc3C(=O)N([C@@H](C)CO)C[C@@H]2C)cc1	3	-6	/	/
COc1ccc(-c2ccc3c(c2)[C@@H]2[C@@H](CCN2C(=O)CN2CCOCC2)[C@H](CO)N3)cc1	-5	2	/	/
CC1=CC(=O)C(Sc2ccc(C)cc2)=CC1=O	95*	-4	/	7
COc1ccc(S(=O)(=O)Nc2ccc3c(c2)CC(=O)N([C@H](C)CO)C[C@H](C)[C@@H](CN(C)Cc2ccc(C(F)(F)F)cc2)O3)cc1	-9	2	/	/
Cc1cc(C)cc(NC(=O)NC(C)C2CCCO2)c1 (centres undefined)	/	/	56*	1
C[C@H](CO)N1C[C@H](C)[C@@H](CN(C)Cc2ccccc2)OCCCC[C@H](C)Oc2ccc(NC(=O)NC3CCCCC3)cc2C1=O	5	0	/	/
C[C@H](CO)N1C[C@H](C)[C@@H](CN(C)CC2CCCCC2)Oc2ccc(NC(=O)C3CCCCC3)cc2C1=O	23*	3	/	/
C[C@H](CO)N1C[C@H](C)[C@H](CN(C)S(=O)(=O)c2ccc(F)cc2)OCCCC[C@H](C)Oc2ccc(NC(=O)CCCN(C)C)cc2C1=O	34*	1	/	/
CCN1/C(=C/c2ccc3cc(C)ccc3[n+]2CC)Sc2ccccc21	/	/	?	0
CCCCOC(=O)CCN1C(=O)/C(=C2\SC(=S)N(CCC(=O)OCCCC)C2=O)SC1=S	75*	3	13	3
C[n+]1c2n(c3ccccc31)N=C(c1ccc(Br)cc1)CS2	/	-2	/	37*
COc1cc(OC)c2c(c1)OC(c1ccc(OC)c(OC)c1)C(O)C2=O (centres undefined)	32*	-2	11	-7
C[C@@H]1CCCCO[C@H](CN(C)C(=O)c2ccccc2)[C@@H](C)CN([C@@H](C)CO)C(=O)c2cc(NC(=O)CCC(F)(F)F)ccc2O1	-3	-3	/	/
Nc1ncc(-c2ccc(F)cc2)nc1N1CCN(CCO)CC1	27*	2	/	2
C[C@@H]1CN([C@H](C)CO)S(=O)(=O)c2ccc(-c3ccccc3)cc2O[C@H]1CN(C)S(C)(=O)=O	-1	1	/	/
COc1cccc(C(=O)Nc2ccc3c(c2)C(=O)N(C)C[C@H](OC)[C@H](C)CN(C(=O)C2CCCC2)[C@@H](C)CO3)c1	38*	4	/	/
O=C(NCCN1C(=O)C2C3C=CC(C3)C2C1=O)Nc1ccc(Br)cc1 (centres undefined)	5	-7	-4	-4
O=[N+]([O-])c1ccc(F)cc1OCc1nc(-c2cccs2)no1	-1	/	4	-7
C[C@@H]1CN([C@@H](C)CO)C(=O)c2cc(NC(=O)C3CCCCC3)ccc2O[C@@H](C)CCCCO[C@H]1CN(C)C(=O)Cc1ccccc1	-4	0	/	/
COc1ccc(NC(=O)N(C)C[C@H]2OCCCC[C@H](C)Oc3ccc(NC(=O)C4CCCCC4)cc3C(=O)N([C@H](C)CO)C[C@@H]2C)cc1	-5	4	/	/
C[C@@H]1CCCCO[C@@H](CN(C)C(=O)Nc2ccc(F)cc2)[C@H](C)CN([C@H](C)CO)C(=O)c2cc(NS(=O)(=O)c3cccs3)ccc2O1	-12	1	/	/
O=C(c1ccc2nccnc2c1)N1CCN(c2cccc(C(F)(F)F)c2)CC1	-1	0	2	-2
SMILES	DENV2 CPE	PglD inh	Rtt109 Vps75	N-glyco inh
Cc1c(C(=O)NCc2ccc(C#N)cc2)sc(=O)n1Cc1ccccn1	21*	-5	/	-6
OC[C@@H]1[C@@H](c2ccc(-c3ccccc3)cc2)[C@H]2CN(CCC(F)(F)F)CCCCN12	20*	1	/	/
CC(C)c1cccc(NC(=O)C[C@H]2CC[C@H]3[C@@H](COc4ccc(NC(=O)NCc5ccccc5)cc4C(=O)N3C)O2)c1	-12	0	/	/
Cc1ccc(S(=O)(=O)Nc2cccc3c2O[C@@H](CN(C)C(=O)NC(C)C)[C@@H](C)CN([C@H](C)CO)C3=O)cc1	43*	1	/	/
C[C@H](CO)N1C[C@H](C)[C@H](CN(C)Cc2ccc(C(=O)O)cc2)Oc2ccc(NC(=O)Nc3ccc(C(F)(F)F)cc3)cc2CC1=O	-4	0	/	/
C[C@@H]1CCCCO[C@@H](CN(C)C(=O)c2ccccc2)[C@@H](C)CN([C@H](C)CO)C(=O)c2cc(NC(=O)CCC(F)(F)F)ccc2O1	93*	-1	/	/
O=C(C[C@@H]1C=C[C@H](NC(=O)c2ccncc2)[C@H](CO)O1)NCCc1ccncc1	6	-1	/	/
CN(C(=O)c1cncc(Br)c1)C1C2CC3CC(C2)CC1C3 (centres undefined)	-6	-5	59*	1
C#CCN(C[C@H]1[C@H](OC(=O)Nc2c(C)noc2C)[C@H](OC(=O)Nc2c(C)noc2C)C[C@@H](C(=O)OC)[C@H]1C(=O)OC)S(=O)(=O)c1ccc(C)cc1	70*	0	/	1
COc1ccc(CNC(=O)C[C@H]2C=C[C@@H](NC(=O)c3ccc4c(c3)OCO4)[C@H](CO)O2)cc1	?	-3	/	/
C[C@@H]1CN([C@@H](C)CO)C(=O)Cc2cc(NC(=O)c3ccncc3)ccc2O[C@H]1CN(C)S(=O)(=O)c1cccs1	24*	2	/	/
Cc1ccc(S(=O)(=O)[N-]c2nc3ccccc3nc2-n2cc[n+](Cc3ccccc3)c2)cc1	10	2	9	43*
C[C@@H]1CN([C@@H](C)CO)C(=O)c2cc(NC(=O)c3ccccc3)ccc2O[C@@H](C)CCCCO[C@@H]1CN(C)S(=O)(=O)c1cccs1	45*	6	/	/
C[C@@H]1CCCCO[C@@H](CN(C)Cc2ccccc2)[C@H](C)CN([C@H](C)CO)C(=O)c2cc(NC(=O)Nc3ccc(F)cc3)ccc2O1	41*	-3	/	/
O=S(=O)([N-]c1nc2ccccc2nc1-n1cc[n+](Cc2ccccc2)c1)c1ccccc1	5	2	-2	40*
Nc1ccc2ccccc2c1C(=O)c1ccccc1	57*	0	-4	-1
N#C[C@H]1[C@@H](c2ccccc2-c2ccc(F)cc2)[C@@H](CO)N1c1ncc(-c2ccccc2)s1	23*	/	/	/
